Results: PubChem BioAssay AID1845225 (National Center for Advancing Translational Sciences (NCATS), 2023)
Results filed as inconclusive are left out. Calls follow the shape of the dose curve; as a rule, active = well fitted curve in the direction sought with a large enough effect; inconclusive = small, poorly fitted or top-dose-only effect, or effect the other way, or another doubt; inactive = no such curve, though single readings can be large or run the other way.

Test: Confirmatory redox qHTS assay for identification of artifact compounds.
Conditions: Amplex Red/HRP redox cycling with DTT, fluorescence; series mostly up to 39 µM; redox activity vs DA3003: at the top concentration
From the text: PI: Alexander Tropsha Ph.D. UNC Eshelman School of Pharmacy University of North Carolina, Chapel Hill, North Carolina Hits from high-throughput screening (HTS) of chemical libraries are often false positives due to their interference with the assay detection technology. In response to this problem, we generated the largest publicly available library of chemical liabilities and developed a free webtool to predict HTS artifacts, both of which are described herein. More specifically, we generated, curated, and integrated HTS datasets for thiol reactivity, redox activity, and luciferase (firefly and nano) activity. Using these curated datasets, we developed and validated several Quantitative Structure-Interference Relationship (QSIR) models to predict nuisance behavior. […] These models were employed for virtual profiling of the National Center for Advancing Translational Science's (NCATS) in-house library, and 256 compounds for each assay were selected for the experimental validation of nuisance behavior. The BA for these external predictions ranged from 58 to 78% for compounds within the applicability domains of the models. […] The models developed in this study, along with aggregation models previously developed by our group (SCAM Detective) were implemented in "Liability Predictor," an online tool which may be used as part of chemical library design or for triaging HTS hits. Both the models and the curated datasets are publicly available at https://liability.mml.unc.edu/.
PROTOCOL TABLE SEQUENCE No. (e.g., 1, 2, 3, etc.); […] (e.g., Cells, Incubation, Reagent, etc.); VALUE; DESCRIPTION. 1; Reagent; 3 uL; Amplex Red and HRP mixture. 2; Compounds and control; 16 nL; Kalypsis pin tool (Wako USA) equipped with a 1536-well pin head. 3; Incubation; 15 min. 4; Reagent; 1 uL; […]. 5; Incubation; 30 min. 6; Detection; Fluorescence, ViewLux microplate reader, 525 nm excitation, 598 nm emission. NOTES (numbers refer to Sequence numbers above) 1. 3 uL of a mixture containing Amplex Red (25 uM final concentration) and horseradish peroxidase (HRP; 250 mU/mL final concentration) in assay buffer (HBSS) was dispensed into all wells of a 1536-well assay plate (solid-bottom black plate; Greiner Bio One, Monroe, NC). 2. […] 3. 15 min. incubation at room temperature protected from light. 4. 1 uL of DTT (prepared fresh; final concentration 250 uM) was dispensed for a final assay volume of 4 uL. 5. Plates were centrifuged (121xg, 15 seconds) and incubated for 30 minutes at room temperature protected from light. 6. Samples were read for fluorescence (Ex/Em = 525(20)/598(25) nm) on a ViewLux CCD imager (PerkinElmer). Data were normalized to DMSO (0% activity) and DA3003 (10 uM final concentration; 100% activity) and the resulting percent inhibition data were fitted to a 4-parameter Hill equation using NCATS in-house software.

Redox activity vs DA3003, inactive:
COc1ccc(C(=O)Nc2nc3c(s2)CCCC3)cc1Cl 0.945%
O=C1CCc2cc(S(=O)(=O)Nc3cccc(F)c3)ccc2N1 -0.966%
COc1ccc(NC(=O)C(Cc2ccccc2)n2cccc2)c(OC)c1 (stereo not given) -0.936%
COc1cccc(-c2nc(SCC(=O)Nc3ccc4c(c3)OCO4)c(-c3ccccc3)[nH]2)c1 -2.58%
Cc1nc2ccc(S(=O)(=O)N(CC(=O)Nc3ccc(F)cc3F)Cc3ccccc3)cc2s1 5.1%
CC(C)C[C@H](NC(=O)[C@@H](Cc1c[nH]c2ccccc12)NC(=O)[C@H](Cc1ccc(O)cc1)NC(=O)[C@H](CO)NC(=O)[C@H](Cc1c[nH]c2ccccc12)NC(=O)[C@H](Cc1cnc[nH]1)NC(=O)[C@@H]1CCC(=O)N1)C(=O)N[C@@H](CCCN=C(N)N)C(=O)N1CCC[C@H]1C(=O)NCC(N)=O 13.9% [at 13.1 µM]
CC1(C)S[C@@H]2[C@H](NC(=O)C3(N)CCCCC3)C(=O)N2[C@H]1C(=O)O 11.8%
O=C(CN1C(=O)CCn2nc(-c3ccccc3)cc21)NCc1ccc(F)cc1 1.3%
CCC(C)NC(=O)c1ccc2nc(-c3cccs3)c(-c3cccs3)nc2c1 (stereo not given) 5.15%
O=C(Cn1nc2c(cc1=O)CCCC2)Nc1ccc(F)cc1F -0.537%
COc1cccc(-c2nc3cc(NC(=O)c4cccnc4)ccc3o2)c1 6.77% [at 78.4 µM]
Cc1oc(-c2ccccc2)nc1CNC(=O)Nc1ccccc1 -0.859%
Cc1ccc(NC(=O)c2ccc3c(c2)NC(=O)c2ccccc2S3)cc1 2.26%
Cc1cc(C(=O)N2CCN(c3cccc(Cl)c3)CC2)c2c(C)nn(-c3ccccc3Cl)c2n1 7.17%
COc1ccc(C(=O)O)cc1Nc1nc2ccc(C)cc2n2cnnc12 -0.298%
Cc1ccccc1NC(=O)Cn1c(=O)n(CCc2ccccc2)c(=O)c2sc3ccccc3c21 0.765%
O=C(Cn1nc(-c2ccc(Cl)cc2)ccc1=O)NCCc1ccccc1 8.85%
CCCCCOC(=O)c1[nH]c2c(c1C)C(=O)CC(c1ccco1)C2 (stereo not given) 0.438% [at 78.4 µM]
Cc1ccc(C)c(C(=O)N2CCC(c3nc4c(nnn4Cc4ccccc4)c(=O)[nH]3)CC2)c1 4.18%
CCOc1ccc(C(=O)c2cn(CC(=O)Nc3cc(OC)ccc3OC)c3cc(OC)c(OC)cc3c2=O)cc1 7.18%
CC1CCCCN1CCCNC(=O)Cn1ncc2c3ccccc3n(Cc3ccccc3)c2c1=O (stereo not given) 7.73%
O=S(=O)(NCCCCNS(=O)(=O)c1cccc2cccnc12)c1cccc2cccnc12 3.74%
COc1ccc(CCNC(=O)c2cc3c(-c4ccc(OC)c(OC)c4)nn(C)c3s2)cc1OC 2.45%
CCOC(=O)c1c(C)[nH]c(CCC(=O)NCCCN2CCN(c3ccc(F)cc3)CC2)c1C 9.99%
C[C@@H]1CC2C3CCC4=CC(=O)C=C[C@]4(C)[C@@]3(F)C(O)C[C@]2(C)[C@@]1(O)C(=O)COC(=O)c1cccc(S(=O)(=O)O)c1 (stereo not given in full) 5.29%
COc1ccc(C2C(C(=O)Nc3ccccc3)=C(C)Nc3c(C(=O)Nc4ccccc4)cnn32)cc1 (stereo not given) 2.35%
CCC(CC)c1nn2c(=O)cc(COc3ccc(NC(=O)c4ccccc4C)cc3)nc2s1 -0.612%
O=C(Nc1cccc(Br)c1)N1CCC(CN2CCCCC2)CC1 0.0864%
CCOC(=O)c1ccccc1NC(=O)Cn1c(=O)n(-c2cccc(C)c2)c(=O)c2c1c1cc(C)ccc1n2C 0.665%
COc1ccc(NC(=O)N2CCc3c(sc4c3CCCC4)C2c2ccccc2OC)cc1 (stereo not given) 0.514%
CCCCCCOc1ccc(CC(=O)O)cc1 -0.0906%
CC(C)C[C@H](N)C(=O)N[C@H](C(=O)N[C@H](C(=O)N[C@@H](Cc1ccc(O)cc1)C(=O)N1CCC[C@H]1C(=O)N[C@@H](Cc1c[nH]c2ccccc12)C(=O)N[C@H](C(=O)N[C@@H](CCC(N)=O)C(=O)N[C@@H](CCCN=C(N)N)C(=O)O)[C@@H](C)O)C(C)C)C(C)C -0.687% [at 4.35 µM]
COc1cc2c(NC3CCN(C)CC3)nc(N3CCN(C)CC3)nc2cc1OCCCN(C)C 13.1%
CN(C)CCNC(=O)CN1C(=O)CCn2nc(-c3cn(C)c4ccccc34)cc21 2.61%
COc1ccc(OC)c(NC(=O)Cn2c(=O)n(CC3CCCO3)c(=O)c3cc(OC)c(OC)cc32)c1 (stereo not given) 6.23%
COc1cc2c(NC3CCN(C(C)C)CC3)nc(N3CCCN(C)CC3)nc2cc1OCCOCCN(C)C 12.3%
Cc1cc(C)cc(-n2ccn(Cc3ccc(F)cc3)c(=O)c2=O)c1 0.558%
CCCCN1C(=O)c2[nH]nc(-c3ccccc3O)c2C1c1ccc(C(C)(C)C)cc1 (stereo not given) 1.59%
CC(O)COCC1OC2OC3C(COCC(C)O)OC(OC4C(COCC(C)O)OC(OC5C(COCC(C)O)OC(OC6C(COCC(C)O)OC(OC7C(COCC(C)O)OC(OC8C(COCC(C)O)OC(OC1C(OCC(C)O)C2OCC(C)O)C(OCC(C)O)C8OCC(C)O)C(OCC(C)O)C7OCC(C)O)C(OCC(C)O)C6OCC(C)O)C(OCC(C)O)C5OCC(C)O)C(OCC(C)O)C4OCC(C)O)C(OCC(C)O)C3OCC(C)O (stereo not given) 8.14%
COc1ccc(NC(=O)Nc2cccc(-c3noc(C)n3)c2)cc1 -0.638%
